Most compounds without a hit are left out; they make up all but 8.6% or so of the library.
Lassa entry = qHTS for Inhibitors of binding or entry into cells for Lassa Virus; Lassa virus pseudotyped entry inhibition, cell-based qHTS; Potency, µM (highest dose often 49.2 µM), hits mostly inhibitors; 18,000 tested, 4.1% active; AID 720533, 2013
MARV entry inh = qHTS for Inhibitors of binding or entry into cells for Marburg Virus | AID 720532, 2013 | Marburg virus pseudotype entry/binding inhibition, cell-based | 18,000 tested, 6.5% active | Potency, µM (top dose mostly 49.2 µM), actives largely listed as inhibitors
Hits are given with their value; i = inactive; ? = inconclusive; nt = not tested or not shown; ! = repeats disagree; [ ] = remark or other dose. Calls follow the shape of the full dose curve; tested in HEK293 cells.

SMILES	Lassa entry	MARV entry inh
c1ccc2c(c1)CCCc1cc(NCCN3CCOCC3)nnc1-2	i	i
COCCNc1cc(-c2ccccc2CN(C)C)ncn1	i	i
CC(C)(C)NCC(O)COc1ccc(NC(=O)NC2CCCCC2)cc1 (centres undefined)	i	i
CC(=O)c1ccc(C(=O)NCc2nc(-c3ccccc3NC(=O)c3cc(C)oc3C)oc2C)cc1	i	i
COc1ccc2c3c1O[C@H]1C[C@H](O)C=C[C@@]31CCN(C)C2	i	i
CCCCCC(=O)N1C[C@H](n2cc(COC(=O)c3ccccc3)nn2)[C@@H](O)C[C@H]1c1ccccc1	i	?
COc1cc(N2CCN(C(C)C)CC2)ccc1Nc1nc(Nc2ccc(F)cc2C(N)=O)c2cc[nH]c2n1	?	14µM
CCCCN1CC(COCc2ccccc2)Oc2cccc(Oc3ccc(C)cc3)c2S1(=O)=O (centres undefined)	nt	i
CC(C)(C)NC[C@H](O)COc1ccccc1C1CCCC1	?	7.9µM
O=C(c1cccs1)N1C[C@@H](n2cc(C3CC3)nn2)[C@@H](O)C[C@@H]1c1ccccc1	i	i
CC(C)C[C@H](NC(=O)[C@H](CCC(N)=O)NC(=O)[C@H](CCCCN)NC(=O)[C@H](CCC(N)=O)NC(=O)[C@@H](N)CCC(=O)O)C(=O)N[C@@H](CCC(N)=O)C(=O)O	i	i
Nc1nc(Cl)nc2c1ncn2[C@@H]1O[C@H](CO)[C@@H](O)[C@H]1O	31.6µM!	?
O=C(CCCN1CCC(O)(c2ccc(Br)cc2)CC1)c1ccc(F)cc1	i	?
C[C@@H]1O[C@@H](OC2CC(O)C3(CO)C4C(CCC3(O)C2)C2(O)CCC(C3=CC(=O)OC3)C2(C)C[C@H]4O)[C@H](O)[C@H](O)[C@H]1O (some centres undefined)	0.178µM	0.224µM
CN1C[C@H](C(=O)N[C@]2(C)O[C@@]3(O)C4CCCN4C(=O)[C@H](Cc4ccccc4)N3C2=O)C[C@@H]2c3cccc4[nH]cc(c34)C[C@H]21 (some centres undefined)	?	13µM
Cc1cc2c(OCC(CNC(C)(C)C)OC(=O)c3ccccc3)cccc2[nH]1 (centres undefined)	i	35µM
CCc1nc2cc(C(=O)N(C)CC3COCCO3)cc(NC(=O)c3ccccc3OC)c2n1C (centres undefined)	i	i
CC[N+](CC)(CC)CCC(O)(c1ccccc1)C1CCCCC1 (centres undefined)	i	i
COc1cc([C@@H]2c3cc4c(cc3[C@@H](O[C@@H]3O[C@H]5CO[C@@H](C)O[C@@H]5[C@@H](O)[C@H]3O)[C@@H]3COC(=O)[C@@H]23)OCO4)cc(OC)c1O	2.8µM	?
O=C(N/N=C\c1ccccc1O)c1ccccc1O	7.9µM	7.1µM
CSc1nnc(CNC(=O)/C=C/c2ccccc2Cl)n1-c1ccc(F)cc1	i	i
Cc1c(C(=O)NCCN2CCC(c3ccccc3)CC2)cnn1-c1nccc(-c2cccs2)n1	i	12.6µM
CS(=O)(=O)CCNCc1cc(-c2cc3c(Nc4ccc(OCc5cccc(F)c5)c(Cl)c4)ncnc3s2)cs1	i	?
Nc1ncnc2c1nc(Br)n2C1OC(CO)C(O)C1O (centres undefined)	?	i
COc1ccccc1-c1nccc(NCc2cccc(C)c2)n1	i	12.6µM
SMILES	Lassa entry	MARV entry inh
CCOC(=O)C1Oc2ccccc2C(c2ccoc2)=C1C(=O)OC (centres undefined)	i	i
COc1cc(OC)c2c(-c3cccc(-c4ccc(OC(F)(F)F)cc4)c3)cc(=O)oc2c1	i	i
COCC(=O)Nc1cc(C(=O)N2CC3CC4CC(C3)CC2C4)c2c(c1)nc(-c1ccncc1)n2C	i	i
C=C1[C@H](CO)[C@@H](O)C[C@@H]1n1cnc2c(=O)[nH]c(N)nc21	i	i
CC(C)C[C@H]1COc2c(Cl)cccc2S(=O)(=O)N1Cc1ccc(F)cc1F	i	i
CN(C)CCOc1ccccc1Cc1ccccc1 (tested in a mixture with another compound)	i	?
COc1ccc2[nH]c(C(=O)c3ccccc3)cc2c1	i	3.2µM
O=C(OC1Cc2c(O)cc(O)cc2OC1c1cc(O)c(O)c(O)c1)c1cc(O)c(O)c(O)c1 (centres undefined)	i	8.9µM
COc1ccc(CCNC(=O)C(=O)c2c[nH]c3ccccc23)cc1	3.5µM	i
CC(=O)Oc1cc2c(c(C)c1OC(C)=O)CC=C1[C@]3(C)CC[C@]4(C)CC[C@@](C)(C(=O)O)CC4[C@]3(C)CC[C@]12C (some centres undefined)	20µM	11µM
CCCCN1CCC[C@H]1CNC(=O)c1cc(C#N)c2ccccc2c1OC	?	10µM
CC[C@H](C)[C@@H](NC(=O)O[C@@H]1C(=O)c2cc(OC)ccc2O[C@H]1c1ccc(OC)c(Br)c1)C(=O)OC	i	i
CC(=O)OC[C@]12C[C@H](OC(=O)CC(C)C)C(C)=C[C@H]1O[C@H]1[C@H](O)[C@@H](OC(C)=O)[C@@]2(C)[C@]12CO2	0.178µM	8.91µM
